# “And” between values parts separate entries of the source, which are not always exact repeats. Equal values may be shown once. Results filed as inconclusive are left out. The source made the active and inactive calls. How the source made its calls, unless noted: active means hit-call score of the fitted dose curve at least 0.9, where 1 is the maximum; inactive means score below 0.9.
# How the values were obtained:
# [1] = CCTE_Deisenroth_AIME_96WELL_CTox_Active: Cytotoxicity Assessment (CTOX) in CCTE's 96-well Estrogen Receptor Transactivation Assay with AIME metabolic competence (metabolism positive), Deisenroth Lab (AID 2284028; active means hit-call score of the fitted dose curve at least 0.9, where 1 is the maximum)
# Method in brief: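 Chemicals (0.002–200 uM) were first incubated 2 h with alginate-immobilized phenobarbital/beta-naphthoflavone-induced male rat liver S9; conditioned medium then went onto VM7Luc4E2 cells for 24 h, with viability read by protease-substrate fluorescence, fitted bidirectionally.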
# [2] = CCTE_Deisenroth_AIME_96WELL_CTox_Inactive: Cytotoxicity Assessment (CTOX) in CCTE's 96-well Estrogen Receptor Transactivation Assay without AIME metabolic competence (metabolism negative), Deisenroth Lab (AID 2284029; active means hit-call score of the fitted dose curve at least 0.9, where 1 is the maximum)
# Method in brief: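 Chemicals (0.002 - 200 uM, 10 points) incubated 2 h with alginate-water microspheres (no S9), then medium moved onto VM7Luc4E2 cells for 24 h. Viability by protease-substrate cleavage to fluorescent probe; bidirectional fitting.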
# [3] = STM_H9_OrnCyssISnorm_ratio: Stemina devTOX quickPredict H9 human embryonic stem cell (hESC)-based Assay for Ornithine (ORN):Cystine (CYSS) Ratio (AID 2283714; active means hit-call score of the fitted dose curve at least 0.9, where 1 is the maximum)
# Method in brief: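 Undifferentiated H9 hESCs exposed 72 h, media and compound replaced every 24 h; final 24-h conditioned media deproteinized and analysed by UPLC-HRMS against C13 spike-ins. Value is the internal-standard-normalized ORN/CYSS ratio versus 0.1% DMSO.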
# [4] = STM_H9_NormalizedViability: Cytotoxicity Assessment at 120 hours in the Stemina devTOX quickPredict H9 human embryonic stem cell (hESC)-based Assay (AID 2283784; active means hit-call score of the fitted dose curve at least 0.9, where 1 is the maximum)
# Method in brief: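 Pluripotent H9 hESCs were exposed, with chemical and media replaced every 24 h. Viability was read by CellTiter-Fluor fluorescence, background-corrected and normalized to the 0.1% DMSO neutral control per plate. Loss of signal was fitted.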
# [5] = read-out: Monokine induced gamma interferon (MIG), CXCL9 (gene 4283); assay: BSK_KF3CT_MIG: BioMAP Diversity Plus: KF3CT Assay for Monokine induced gamma interferon (MIG) Biomarker Activity (AID 2284248); details: primary human keratinocytes with fibroblasts
# Method in brief: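 Parallel cultures were stained with SRB (560 nm) to check cytotoxicity. MIG was quantified by ELISA in a primary human skin keratinocyte/fibroblast co-culture 24 h post-dosing, with gain of signal fitted relative to DMSO.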
# [6] = read-out: Plasminogen activator inhibitor-1 (PAI1), SERPINE1 (gene 5054); assay: BSK_KF3CT_PAI1: BioMAP Diversity Plus: KF3CT Assay for Plasminogen activator inhibitor-1 (PAI1) Biomarker Activity (AID 2284252); details: primary human keratinocytes with fibroblasts
# Method in brief: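 Human keratinocyte/foreskin fibroblast co-culture dosed for 24 h; PAI-1 measured by ELISA, fitted in positive direction against DMSO baseline. Parallel SRB total-protein staining (0.1% SRB, 560 nm) assesses overt cytotoxicity.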
# [7] = read-out: Interleukin-8 (IL8), CXCL8 (gene 3576); assay: BSK_KF3CT_IL8: BioMAP Diversity Plus: KF3CT Assay for Interleukin-8 (IL8) Biomarker Activity (AID 2284254); details: primary human keratinocytes with fibroblasts
# Method in brief: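 IL-8 by ELISA in primary human skin co-culture (keratinocytes plus fibroblasts) 24 h post-dose, DMSO as baseline. Cytotoxicity assessed in parallel by sulforhodamine B total-protein staining.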
# [8] = read-out: Interferon-inducible T-cell alpha chemoattractant (ITAC), CXCL11 (gene 6373); assay: BSK_BE3C_ITAC: BioMAP Diversity Plus: BE3C Assay for Interferon-inducible T-cell alpha chemoattractant (ITAC) Biomarker Activity (AID 2284279); details: primary human bronchial epithelial cells
# Method in brief: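 BE3C cells (human primary bronchial epithelium), 24 h compound exposure, I-TAC by ELISA, DMSO = negative control/baseline, positive fitting direction.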
# [9] = read-out: Interleukin-8 (IL8), CXCL8 (gene 3576); assay: BSK_BE3C_IL8: BioMAP Diversity Plus: BE3C Assay for Interleukin-8 (IL8) Biomarker Activity (AID 2284280); details: primary human bronchial epithelial cells
# Method in brief: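 Primary human bronchial epithelial cells (BE3C system) exposed 24 h; IL-8 measured by ELISA and fitted in positive direction versus DMSO. Overt cytotoxicity assessed by SRB total-protein staining in parallel cultures.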
# [10] = read-out: Epidermal growth factor receptor (EGFR), EGFR (gene 1956); assay: BSK_BE3C_EGFR: BioMAP Diversity Plus: BE3C Assay for Epidermal growth factor receptor (EGFR) Biomarker Activity (AID 2284281); details: primary human bronchial epithelial cells
# Method in brief: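 Human primary bronchial epithelial cells (BE3C system) dosed with chemicals; EGFR measured by ELISA at 24 h, fitted in the positive direction relative to DMSO. Cytotoxicity tracked in parallel cultures by SRB total-protein staining.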
# [11] = read-out: Plasminogen activator inhibitor-1 (PAI1), SERPINE1 (gene 5054); assay: BSK_CASM3C_PAI1: BioMAP Diversity Plus: CASM3C Assay for Plasminogen activator inhibitor-1 (PAI1) Biomarker Activity (AID 2284284); details: primary human coronary artery smooth muscle cells;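 further: PAI-1 protein level measured by ELISA 24 h after dosing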
# [12] = read-out: Monocyte Chemoattractant Protein-1 (MCP1), CCL2 (gene 6347); assay: BSK_hDFCGF_MCP1: BioMAP Diversity Plus: hDFCGF Assay for Monocyte Chemoattractant Protein-1 (MCP1) Biomarker Activity (AID 2284285); details: primary human foreskin fibroblasts
# Method in brief: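 Human foreskin fibroblasts (hDFCGF system) were exposed to compound and secreted MCP-1 was measured by ELISA after 24 hours. Activity was fitted relative to DMSO. Cytotoxicity was checked by SRB total-protein staining in parallel cultures.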
# [13] = read-out: TIMP metallopeptidase inhibitor 2 (TIMP2), TIMP2 (gene 7077); assay: BSK_hDFCGF_TIMP2: BioMAP Diversity Plus: hDFCGF Assay for TIMP metallopeptidase inhibitor 2 (TIMP2) Biomarker Activity (AID 2284289); details: primary human foreskin fibroblasts
# Method in brief: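 Primary human foreskin fibroblasts in the hDFCGF system, dosed for 24 h; TIMP-2 level measured by ELISA, fitted in the positive direction against DMSO; cytotoxicity checked in parallel by sulforhodamine B total protein staining.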
# [14] = read-out: Thrombomodulin, THBD (gene 7056); assay: BSK_LPS_Thrombomodulin: BioMAP Diversity Plus: LPS Assay for Thrombomodulin Biomarker Activity (AID 2284296); details: primary human HUVEC with PBMC
# Method in brief: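 Human umbilical vein endothelial cells co-cultured with PBMC and stimulated with LPS; cell-surface thrombomodulin measured by ELISA 24 hours after compound. Gain or loss versus DMSO; cytotoxicity checked by SRB staining in parallel cultures.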
# CD69, CD69 (gene 969) = assay: BSK_LPS_CD69: BioMAP Diversity Plus: LPS Assay for CD69 Biomarker Activity (AID 2284303); details: primary human HUVEC with PBMC
# Method in brief: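 Human umbilical vein endothelial cells co-cultured with PBMC under LPS stimulation, chemical exposure 24 h; cell-surface CD69 measured by ELISA and fitted in the positive direction versus DMSO.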
# [15] = CCTE_Mundy_HCI_hNP1_Pro_ResponderAvgInten: CCTE's Proliferation Assay in human neuroprogenitor cells, Mundy Lab (AID 2284224; active means hit-call score of the fitted dose curve at least 0.9, where 1 is the maximum;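 further: human neural progenitor cells hNP1 derived from WA09 embryonic stem cells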)
# Method in brief: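 Proliferation read as average intensity of BrdU-positive cells, imaged at 26.25 h post-dosing: chemical exposure started after 40–44 h culture, BrdU during final 4 h, paraformaldehyde fixation. Positive-direction fit relative to DMSO.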
# IYD (gene 389434) = assay: CCTE_GLTED_hIYD: CCTE's human Iodotyrosine Deiodinase (xIYD) Inhibition Assay, Great Lakes Toxicology and Ecology Division (GLTED) Lab (AID 2284317; active means hit-call score of the fitted dose curve at least 0.9, where 1 is the maximum;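 further: cell-free human IYD enzyme made in baculovirus insect cells; iodide freed from monoiodotyrosine measured by cerium arsenite color change at 420 nm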)
# Method in brief: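 hIYD: baculovirus-expressed human IYD deiodinated monoiodotyrosine for 3 h with test chemical; free iodide was measured by Sandell-Kolthoff absorbance at 420 nm and normalized to MNT and DMSO/NaOH controls.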
# [16] = target: Tyrosine-protein phosphatase non-receptor type 11 (Homo sapiens) (UniProt Q06124); assay: NVS_ENZ_hPTPN11: NovaScreen (NVS) Enzymatic Assay for human Protein Tyrosine Phosphatase Non-receptor Type 11 (PTPN11) (AID 2283202; active means hit-call score of the fitted dose curve at least 0.9, where 1 is the maximum)
# Method in brief: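 Recombinant human PTPN11 activity on a fluorescent substrate, with substrate/product separated by electrophoretic mobility shift; read 0.5 h after dosing, loss of signal vs DMSO. Duplicate 25 uM screen, then concentration-response up to 50 uM.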
# [17] = ATG_M_06_XSP2: Attagene TRANS-FACTORIAL Multi-Species (XSP2) HepG2 Assay for M06 Transcription Factor (Internal Marker) (AID 2283811; active means hit-call score of the fitted dose curve at least 0.9, where 1 is the maximum;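 further: hits are increases in signal above the DMSO baseline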)
# Method in brief: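 HepG2 cells transiently transfected with GAL4-UAS multiple reporter units, medium containing 3 nM 6-alpha-fluorotestosterone and 1.5 nM norgestrel; reporter mRNA measured 24 hours post-dosing by RT-PCR and capillary electrophoresis. Internal background marker, gain of signal vs DMSO.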
# [18] = system: turtle Estrogen Receptor (ERa), gene 101933533; assay: ATG_trERa_XSP2: Attagene TRANS-FACTORIAL Multi-Species (XSP2) HepG2 Assay for turtle Estrogen Receptor (ERa) (AID 2283812; active means hit-call score of the fitted dose curve at least 0.9, where 1 is the maximum;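 further: human HepG2 liver cells transiently expressing turtle ERa-Gal4 chimeric receptor; actives raise reporter signal above DMSO so AC50 reflects agonist activity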)
# Method in brief: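 HepG2 cells transiently transfected with GAL4-UAS reporter units expressing turtle ERa-Gal4 chimera. Reporter mRNA measured after 24 h dosing by RT-PCR, fluorescent labelling and capillary electrophoresis; gain of signal fitted versus DMSO.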
# Sequence of Tyrosine-protein phosphatase non-receptor type 11 (Homo sapiens) (Q06124 whole entry, looked up): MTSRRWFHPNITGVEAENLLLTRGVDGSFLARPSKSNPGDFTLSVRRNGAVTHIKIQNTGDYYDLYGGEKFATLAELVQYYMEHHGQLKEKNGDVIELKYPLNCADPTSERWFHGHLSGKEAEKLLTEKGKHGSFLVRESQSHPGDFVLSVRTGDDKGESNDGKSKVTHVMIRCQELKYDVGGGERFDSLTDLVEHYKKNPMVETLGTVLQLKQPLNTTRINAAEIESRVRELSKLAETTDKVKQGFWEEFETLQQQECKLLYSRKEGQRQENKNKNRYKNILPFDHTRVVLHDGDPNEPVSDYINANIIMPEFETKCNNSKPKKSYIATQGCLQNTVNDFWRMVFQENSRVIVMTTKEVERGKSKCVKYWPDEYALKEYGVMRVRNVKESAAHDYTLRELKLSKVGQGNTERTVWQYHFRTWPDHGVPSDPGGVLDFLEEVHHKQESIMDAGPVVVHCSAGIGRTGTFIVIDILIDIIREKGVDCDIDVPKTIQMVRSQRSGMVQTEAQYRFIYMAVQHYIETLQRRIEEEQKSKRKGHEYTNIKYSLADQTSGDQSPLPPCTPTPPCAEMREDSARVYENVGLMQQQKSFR
structure (smiles),measurement,setting,value
Cc1cc(-n2nc3ccc(Cl)cc3n2)c(O)c(C(C)(C)C)c1,outcome,[1],inactive
same,outcome,[2],inactive
CN(C)Cc1cc(C(C)(C)C)c(O)c(C(C)(C)C)c1,outcome,[3],inactive
same,outcome,[4],inactive
same,outcome,[5],inactive
same,outcome,[6],inactive
same,outcome,[7],inactive
same,outcome,[8],inactive
same,outcome,[9],inactive
same,outcome,[10],inactive
same,outcome,[11],inactive
same,outcome,[12],inactive
same,outcome,[13],inactive
same,outcome,[14],inactive
same,AC50,"CD69, CD69 (gene 969)",20 µM (active) and 23.1 µM (active)
NC(N)=Nc1nc(CSCCC(N)=NS(N)(=O)=O)cs1,outcome,[15],inactive
Cc1cc2nc3c(=O)[nH]c(=O)nc-3n(C[C@H](O)[C@H](O)[C@H](O)CO)c2cc1C,AC50,IYD (gene 389434),94.2 µM (active)
Cc1cc(O)cc(C)c1Cl,outcome,[16],inactive
same,outcome,[17],inactive
same,AC50,[18],45.8 µM (active) and 16.2 µM (active)

# Source: PubChem BioAssay (EPA / NIEHS)
